Structures can show the parent of a compound that is named as a salt. ± gives the standard deviation of the averaged measurements.
What was measured:
Assay in all cases: growth (OD600 after 10 h); higher = more growth (less inhibition)
[1] = tested on: E. coli TESEC Alr+ wild-type control; conditions: compound 0.1 mM; raw OD600 reference: median of DMSO wells 0.241, cell-free background 0.041
Protocol: (§1)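 TESEC Mtb Alr E. coli, or the Alr+ wild-type control, in 384-well plates with Prestwick library compounds at 0.1 mM and 1% DMSO, across arabinose induction levels of 1E3 to 1E7 nM. Growth is read as OD600 after 10 h at 37 °C in triplicate biological replicates.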

E. coli TESEC Mtb Asd = conditions: compound 0.1 mM
Protocol: (§2)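 TESEC E. coli strains in which the native enzyme is deleted and replaced by arabinose-inducible Mtb Asd, DapB, CysH or TrpD, each grown in its selective medium. Strains were screened against the Prestwick library at 0.1 mM and 1% DMSO in 384-well format at low and high arabinose induction. Growth is read as OD600 after 10 h in triplicate.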

E. coli TESEC Mtb DapB = conditions: compound 0.1 mM
Protocol: as §2

[2] = tested on: E. coli TESEC Alr+ wild-type control; conditions: compound 0.1 mM; raw OD600 reference: median of DMSO wells 0.49, cell-free background 0.052
Protocol: (§3)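 TESEC Mtb Alr E. coli (ΔaraC ΔtolC ΔentC Δalr ΔdadX, arabinose-inducible Mtb Alr) or the Alr+ wild-type control strain, grown in defined M9-fructose medium without D-alanine in 96-well plates with Prestwick library compounds at 0.1 mM and 1% DMSO. Low Alr induction is 0.1 µM arabinose and high induction is 10 mM arabinose.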

E. coli TESEC Mtb Alr [3] = conditions: compound 0.1 mM
Protocol: as §3

E. coli TESEC Mtb Alr [4] = conditions: compound 0.1 mM; remark: listed apart in the source
Protocol: as §1

[5] = arabinose induction (level): High, raw OD600 reference: median of DMSO wells 0.331, cell-free background 0.041
[6] = arabinose induction (level): Low, raw OD600 reference: median of DMSO wells 0.417, cell-free background 0.041
[7] = arabinose induction (level): High, raw OD600 reference: median of DMSO wells […], cell-free background 0.041
[8] = arabinose induction (level): Low, raw OD600 reference: median of DMSO wells 0.227, cell-free background 0.041
[9] = arabinose 100 nM, raw OD600 reference: median of DMSO wells 0.413, cell-free background 0.052
[10] = arabinose 10000000 nM, raw OD600 reference: median of DMSO wells […], cell-free background 0.052
[11] = arabinose 1000 nM, raw OD600 reference: median of DMSO wells 0.294, cell-free background 0.041
[12] = arabinose 10000 nM, raw OD600 reference: median of DMSO wells 0.264, cell-free background 0.041
[13] = arabinose 100000 nM, raw OD600 reference: median of DMSO wells 0.201, cell-free background 0.041
[14] = arabinose 1000000 nM, raw OD600 reference: median of DMSO wells 0.193, cell-free background 0.041
[15] = arabinose 10000000 nM, raw OD600 reference: median of DMSO wells 0.146, cell-free background 0.041

| Compound | growth [1] | growth (E. coli TESEC Mtb Asd; [5]) | growth (E. coli TESEC Mtb Asd; [6]) | growth (E. coli TESEC Mtb DapB; [7]) | growth (E. coli TESEC Mtb DapB; [8]) | growth [2] | growth (E. coli TESEC Mtb Alr [3]; [9]) | growth (E. coli TESEC Mtb Alr [3]; [10]) | growth (E. coli TESEC Mtb Alr [4]; [11]) | growth (E. coli TESEC Mtb Alr [4]; [12]) | growth (E. coli TESEC Mtb Alr [4]; [13]) | growth (E. coli TESEC Mtb Alr [4]; [14]) | growth (E. coli TESEC Mtb Alr [4]; [15]) |
| --- | --- | --- | --- | --- | --- | --- | --- | --- | --- | --- | --- | --- | --- |
| CNC[C@H](O)[C@@H](O)[C@H](O)[C@H](O)CO [Meglumine] | 0.237 ± 0.0045 | 0.325 ± 0.022 | 0.408 ± 0.066 | 0.199 ± 0.049 | 0.235 ± 0.017 | 0.548 ± 0.015 | 0.404 ± 0.019 | 0.356 ± 0.011 | – | – | – | – | – |
| COc1ccccc1O [Guaiacol] | 0.255 ± 0.0046 | 0.212 ± 0.031 | 0.364 ± 0.063 | 0.19 ± 0.008 | 0.202 ± 0.028 | 0.558 ± 0.079 | 0.407 ± 0.016 | 0.356 ± 0.009 | – | – | – | – | – |
| Cc1ncc(C[n+]2csc(CCO)c2C)c(N)n1 [Thiamine hydrochloride] | 0.246 ± 0.0087 | 0.354 ± 0.062 | 0.418 ± 0.062 | – | – | – | 0.42 ± 0.0059 | 0.362 ± 0.02 | 0.295 ± 0.0076 | 0.251 ± 0.0027 | 0.174 ± 0.014 | 0.185 ± 0.0064 | 0.129 ± 0.0017 |
| CCOC(=O)C1=C(C)NC(C)=C(C(=O)OCC)C1c1ccccc1/C=C/C(=O)OC(C)(C)C [Lacidipine] | 0.2596 ± 0.0023 | 0.299 ± 0.12 | 0.346 ± 0.043 | – | – | – | 0.429 ± 0.017 | 0.322 ± 0.023 | 0.308 ± 0.013 | 0.247 ± 0.0068 | 0.201 ± 0.017 | 0.119 ± 0.0029 | 0.156 ± 0.0078 |
| c1cnc(N2CCN(Cc3ccc4c(c3)OCO4)CC2)nc1 [Piribedil hydrochloride] | 0.2234 ± 0.0017 | 0.218 ± 0.013 | 0.399 ± 0.027 | – | – | – | 0.398 ± 0.014 | 0.366 ± 0.01 | 0.273 ± 0.0036 | 0.256 ± 0.0059 | 0.179 ± 0.01 | 0.166 ± 0.0044 | 0.14 ± 0.0043 |
| CC(C(=O)O)c1cccc(Oc2ccccc2)c1 (stereo not given) [Fenoprofen calcium salt dihydrate] | 0.22 ± 0.0072 | 0.361 ± 0.075 | 0.322 ± 0.042 | 0.205 ± 0.01 | 0.192 ± 0.014 | 0.489 ± 0.089 | 0.397 ± 0.009 | 0.255 ± 0.0093 | – | – | – | – | – |
| CN1CCN(C(c2ccccc2)c2ccccc2)CC1 [Cyclizine hydrochloride] | 0.216 ± 0.0082 | 0.173 ± 0.0089 | 0.31 ± 0.039 | 0.168 ± 0.0017 | 0.196 ± 0.0017 | 0.602 ± 0.088 | 0.41 ± 0.011 | 0.325 ± 0.0044 | – | – | – | – | – |
| NC[C@H]1O[C@H](O[C@H]2[C@H](O[C@@H]3O[C@H](CO)[C@@H](O)[C@H]3O)[C@@H](O)[C@H](N)C[C@@H]2N)[C@H](N)[C@@H](O)[C@@H]1O [Ribostamycin sulfate salt] | 0.238 ± 0.011 | 0.37 ± 0.013 | 0.458 ± 0.012 | 0.218 ± 0.023 | 0.226 ± 0.016 | 0.549 ± 0.058 | 0.42 ± 0.011 | 0.366 ± 0.012 | – | – | – | – | – |
| CC(C(=O)O)c1ccc2c(c1)[nH]c1ccc(Cl)cc12 (stereo not given) [Carprofen] | 0.0924 ± 0.0058 | 0.171 ± 0.015 | 0.168 ± 0.044 | 0.201 ± 0.0073 | 0.215 ± 0.011 | 0.594 ± 0.029 | 0.409 ± 0.0018 | 0.149 ± 0.025 | – | – | – | – | – |
| CCN(CCO)CCCC(C)Nc1ccnc2cc(Cl)ccc12 (stereo not given) [Hydroxychloroquine sulfate] | 0.228 ± 0.0034 | 0.265 ± 0.052 | 0.352 ± 0.013 | 0.198 ± 0.0048 | 0.24 ± 0.04 | 0.54 ± 0.024 | 0.405 ± 0.01 | 0.354 ± 0.017 | – | – | – | – | – |
| CC1=C(/C=C/C(C)=C/C=C/C(C)=C\C(=O)O)C(C)(C)CCC1 [Isotretinoin] | 0.245 ± 0.0032 | 0.328 ± 0.098 | 0.365 ± 0.073 | 0.185 ± 0.018 | 0.195 ± 0.014 | 0.425 ± 0.028 | 0.438 ± 0.0094 | 0.251 ± 0.014 | – | – | – | – | – |
| CC(NCCc1ccc(O)cc1)C(O)c1ccc(O)cc1 (stereo not given) [Ritodrine hydrochloride] | 0.234 ± 0.0026 | 0.251 ± 0.027 | 0.348 ± 0.055 | 0.179 ± 0.0043 | 0.185 ± 0.01 | 0.56 ± 0.074 | 0.408 ± 0.0081 | 0.36 ± 0.019 | – | – | – | – | – |
| OCCN1CCN(CCCN2c3ccccc3C=Cc3ccccc32)CC1 [Opipramol dihydrochloride] | 0.142 ± 0.003 | 0.16 ± 0.019 | 0.276 ± 0.024 | 0.199 ± 0.027 | 0.218 ± 0.04 | 0.464 ± 0.013 | 0.407 ± 0.006 | 0.298 ± 0.0042 | – | – | – | – | – |
| CC(C)(C)NC[C@H](O)COc1ccccc1C1CCCC1 [Penbutolol sulfate] | 0.211 ± 0.0068 | 0.205 ± 0.028 | 0.295 ± 0.038 | 0.184 ± 0.013 | 0.207 ± 0.015 | 0.429 ± 0.019 | 0.412 ± 0.0049 | 0.261 ± 0.047 | – | – | – | – | – |
| CC(C)(Sc1cc(C(C)(C)C)c(O)c(C(C)(C)C)c1)Sc1cc(C(C)(C)C)c(O)c(C(C)(C)C)c1 [Probucol] | 0.248 ± 0.0044 | 0.344 ± 0.1 | 0.408 ± 0.093 | 0.207 ± 0.014 | 0.22 ± 0.016 | 0.583 ± 0.039 | 0.407 ± 0.0098 | 0.366 ± 0.015 | – | – | – | – | – |
| CN1C(=O)OC(C)(C)C1=O [Trimethadione] | 0.242 ± 0.0071 | 0.297 ± 0.098 | 0.409 ± 0.037 | – | – | – | 0.423 ± 0.011 | 0.344 ± 0.02 | 0.283 ± 0.0076 | 0.269 ± 0.012 | 0.202 ± 0.014 | 0.185 ± 0.0082 | 0.1382 ± 0.00081 |
| CN(C)CCN(Cc1ccc(Cl)cc1)c1ccccn1 [Chloropyramine hydrochloride] | 0.189 ± 0.0042 | 0.171 ± 0.017 | 0.43 ± 0.013 | – | – | – | 0.399 ± 0.0085 | 0.314 ± 0.012 | 0.245 ± 0.0086 | 0.265 ± 0.0041 | 0.201 ± 0.0069 | 0.148 ± 0.0046 | 0.128 ± 0.006 |
| Cc1cc2c(cc1S(N)(=O)=O)S(=O)(=O)CCC2 [Meticrane] | 0.252 ± 0.0068 | 0.389 ± 0.044 | 0.425 ± 0.049 | 0.186 ± 0.0019 | 0.281 ± 0.079 | 0.423 ± 0.008 | 0.408 ± 0.0074 | 0.254 ± 0.17 | – | – | – | – | – |
| COc1cc(-c2ccc(=O)[nH]n2)ccc1OC(F)F [Zardaverine] | 0.14 ± 0.0036 | 0.211 ± 0.014 | 0.162 ± 0.014 | 0.16 ± 0.012 | 0.176 ± 0.018 | 0.442 ± 0.044 | 0.401 ± 0.0082 | 0.35 ± 0.011 | – | – | – | – | – |
| CN(CCCN1c2ccccc2CCc2ccccc21)CC(=O)c1ccc(Cl)cc1 [Lofepramine] | 0.133 ± 0.0019 | 0.27 ± 0.062 | 0.196 ± 0.025 | 0.23 ± 0.064 | 0.227 ± 0.017 | 0.343 ± 0.013 | 0.4242 ± 0.0042 | 0.202 ± 0.017 | – | – | – | – | – |

From the supplement of paper PMC9262897, “Low-cost anti-mycobacterial drug discovery using engineered E. coli” (Nature Communications, 2022)
